High-throughput results as filed in PubChem.
In the library only some 4.1% were active in any assay of this set; here they are far more common.
DAX1 inh-1: inhibitors of DAX1 repression of SF-1 activated StAR promoter; inhibition, % at 6.8 µM; HEK293T StAR-luciferase reporter, SF-1/DAX-1 repression relief; 370,000 compounds, 1.1% hits; AID 652010;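 active means inhibition above the mean over all tested compounds plus 3 SD, cut at about 3.6% in these data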;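 further: 0% = DAX-1 cells with DMSO and 100% = cells lacking DAX-1 with DMSO; higher inhibition means more luminescence from relief of DAX-1 repression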
hcDAF-12 act: H. contortus DAF-12 activation, primary screen; activation, % at 6.8 µM; HEK293 hcDAF-12 lit1-tk-luc reporter, luminescence; 0% DMSO, 100% Δ7-dafachronic acid; AID 652067; 370,000 compounds, 1.4% hits;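 active means activation above the mean of all tested compounds plus 3 SD, cut at about 5.5% in these data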;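 further: 100% = response to 3 µM Δ7-dafachronic acid high control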
DAX1 inh-2: NR0B1 (DAX1) inhibition; P51843; HEK293 Gal4-DAX1 luciferase reporter, luminescence; inhibition, % at 6.75 µM; 340,000 compounds, 0.99% hits; AID 504766;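 active means inhibition above the mean over all tested compounds plus 3 SD, cut at about 4.2% in these data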;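 further: 0% = DAX1-transfected cells with DMSO and 100% = empty-vector control cells with DMSO; inhibition shows as a rise in luminescence from relieved DAX1 repression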
Target sequence (P51843 207-470 limits assumed): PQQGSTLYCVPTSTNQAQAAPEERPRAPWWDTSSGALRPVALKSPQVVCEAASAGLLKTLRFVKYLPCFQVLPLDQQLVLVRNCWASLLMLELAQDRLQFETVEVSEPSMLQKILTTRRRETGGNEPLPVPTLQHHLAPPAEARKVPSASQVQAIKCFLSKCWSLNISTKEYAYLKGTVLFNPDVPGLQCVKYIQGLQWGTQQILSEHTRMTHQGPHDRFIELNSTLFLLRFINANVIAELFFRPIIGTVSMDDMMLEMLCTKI
ssDAF12 agonist: activators of S. stercoralis DAF-12 nuclear receptor. HEK293 ssDAF-12/GRIP1 lit1-tk-luc reporter, luminescence; % of 3 µM dafachronic acid response. activation, % at 6.8 µM. 370,000 compounds, 1% hits. AID 652126;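 active means activation above the mean over all tested compounds plus 3 SD, cut at about 0.9% in these data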;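 further: 0% = DMSO-only wells and 100% = 3 µM delta7-dafachronic acid wells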
hgDAF-12 ag: hgDAF-12 agonism, primary luciferase screen; HEK293 GAL4-hgDAF12 UAS-luciferase reporter, agonist luminescence; normalized to butyrate control; activation, % at 6.8 µM; 370,000 compounds, 1.8% hits;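 active means activation above a cutoff set at the mean of all screened compounds plus 3 SD, cut at about 10% in these data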;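 further: 0% = DMSO wells and 100% = sodium butyrate wells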
LXRb hcDAF ctr: LXR-beta agonism as hcDAF-12 counter-screen | activation, % at 6.8 µM | 3,400 tested, under 10 active | shares compounds with hcDAF-12 act | AID 743027 | HEK293 Gal4-LXR tk-luc reporter, luminescence, 24 h; normalized: DMSO 0%, positive control 100%;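 active means mean percent activation of the reporter above a cutoff set as the average over tested compounds plus their standard deviation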
Target sequence (P55055 whole entry, looked up, the tested form may be a part): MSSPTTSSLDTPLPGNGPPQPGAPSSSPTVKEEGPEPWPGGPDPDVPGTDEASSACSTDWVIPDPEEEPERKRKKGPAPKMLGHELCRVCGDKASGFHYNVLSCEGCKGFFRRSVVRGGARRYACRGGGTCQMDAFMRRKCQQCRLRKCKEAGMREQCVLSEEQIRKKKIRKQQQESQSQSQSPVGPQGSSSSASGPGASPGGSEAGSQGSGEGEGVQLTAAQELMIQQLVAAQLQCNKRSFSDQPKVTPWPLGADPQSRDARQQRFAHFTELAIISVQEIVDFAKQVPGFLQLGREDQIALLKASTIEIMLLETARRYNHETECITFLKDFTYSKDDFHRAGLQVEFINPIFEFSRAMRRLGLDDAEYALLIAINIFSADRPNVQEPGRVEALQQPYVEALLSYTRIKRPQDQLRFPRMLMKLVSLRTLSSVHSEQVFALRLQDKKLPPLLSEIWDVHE
hcDAF12 ag: hcDAF-12 agonism, confirmation assay. shares compounds with hcDAF-12 act. HEK293 hcDAF-12 lit1-tk-luc reporter, luminescence; % of Δ7-dafachronic acid response. AID 743032. 3,400 compounds, 61% hits. activation, % at 6.8 µM;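 active means mean activation across triplicate tests above the threshold derived from the earlier primary screen, cut at about 5.5% in these data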;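 further: 0% = DMSO only wells and 100% = 3 µM Δ7-dafachronic acid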
The depositor's hits bear a star; · = no result given.

SMILES | DAX1 inh-1 | hcDAF-12 act | DAX1 inh-2 | ssDAF12 agonist | hgDAF-12 ag | LXRb hcDAF ctr | hcDAF12 ag
Cc1cc(NC(=S)NC(=O)C2CC2)ccc1Br | 1.4 | 8.8* | 4.9* | 0.4 | 10.4 | 0.4 | 6.3*
COCCN1C[C@@H](CO)O[C@@H](n2cnc3c(NCCN(C)C)ncnc32)C1 | 0.6 | -0.2 | · | -0.1 | -1.2 | · | ·
Cc1ccc(C(=O)Nc2nnc(NC(=S)Nc3ccccc3)s2)cc1 | 0.1 | 2.3 | -0.7 | -0.9 | 3.3 | · | ·
COC(=O)c1c(NC(=O)CCS(=O)(=O)c2ccccc2)sc2c1CCN(C)C2 | -0.8 | -0.6 | 0.0 | -0.5 | 3.5 | · | ·
CN(C)CCCN1C(=O)c2cccc3cccc(c23)C1=O | 0.5 | 4.0 | 0.1 | -0.3 | 3.8 | · | ·
COc1ccc(OC)c(C(=O)c2coc3ccc(OC(C)=O)cc23)c1 | -0.5 | -1.4 | 0.2 | -0.8 | -1.9 | · | ·
Cc1ccc2oc(C(=O)NCC(c3ccco3)N3CCCC3)c(C)c2c1 (configuration not stated) | 0.2 | 3.9 | 0.0 | -0.2 | 3.4 | · | ·
Cc1cccc(NCc2nc3ccccc3n2C)c1 | 2.1 | 7.5* | 1.8 | 0.8 | 10.2 | 0.5 | 6.9*
CCOC(=O)c1ccc2nc(NC(=O)c3ccco3)sc2c1 | 3.0 | 3.7 | -0.5 | 0.1 | 9.8 | · | ·
Cc1cccc(NC(=O)COC(=O)CN2C(=O)C3CCCCC3C2=O)c1C (configuration not stated) | -1.5 | 0.7 | 2.0 | -1.5 | 1.9 | · | ·
C/C(CC(=O)Nc1ccccn1)=N\NC(=O)C(=O)Nc1cccc(C)c1 | 0.1 | -1.0 | 0.4 | -1.6 | -1.3 | · | ·
O=C(NCCc1ccccc1)C1CCC(=O)N(CCCN2CCCC2=O)C1 (configuration not stated) | 0.3 | 7.8* | 1.3 | 1.9* | 0.9 | -0.3 | 1.3
NS(=O)(=O)c1ccc(CCNC(=O)c2ccc3ccccc3n2)cc1 | 1.1 | 6.8* | 0.2 | 0.5 | 6.0 | 0.2 | 8.5*
C#CCOCCOCCOCCNc1nc(N2CCN(C(=O)[C@H](CCCCN)n3cc([C@@H](N)CC(C)C)nn3)CC2)nc(N2CCN(C(=O)[C@H](Cc3cc4ccccc4[nH]3)n3cc([C@@H](N)CC(C)C)nn3)CC2)n1 | · | 8.1* | · | -0.5 | 4.4 | -0.4 | 4.4
COc1cccc(NC(=O)Nc2nc(SC(C)(C)C)ns2)c1 | -0.9 | -1.5 | -2.8 | -1.6 | -0.8 | · | ·
Cc1ccc(C(=O)Nc2ccccc2C(=O)NC(CC(=O)O)C(=O)O)cc1 (configuration not stated) | 1.1 | 7.0* | 0.2 | 0.7 | 7.3 | -0.1 | 2.6
N#CCC[C@H]1CC[C@]2(CCCN(C(=O)C3CCCC3)C2)O1 | 0.2 | -3.6 | · | -1.2 | -0.6 | · | ·
Cc1ccc2[nH]c(-c3ccccc3)cc(=O)c2c1 | 2.7 | 12.9* | 1.0 | 3.5* | 4.6 | 0.8 | 4.8
Cc1cn2nc(N)c3ccccc3c2n1 | -0.9 | 2.7 | -0.7 | -0.5 | 1.2 | · | ·
Clc1ccccc1OCc1nc(-c2ccc(Br)o2)no1 | 1.4 | 6.7* | -0.1 | -0.5 | 2.5 | -0.1 | 3.0
COC(=O)C1=C(C)N(Cc2ccccc2C(F)(F)F)C(=NCc2ccc(C(F)(F)F)cc2)NC1c1ccc(Cl)cc1 (configuration not stated) | -0.7 | 1.1 | · | -0.9 | 8.4 | · | ·
COc1ccc(-c2nc3ccccc3s2)cc1O | 1.9 | 12.3* | -5.0 | 0.5 | 4.2 | 1.4 | 13.0*
CCCC#Cc1ccc2c(c1)COc1c3ccccc3nn1-2 | 4.1* | 10.8* | 5.5* | 2.6* | 16.9* | 2.0 | 12.1*
N/C(=N\OC(=O)c1ccc(Cl)cc1Cl)c1ccccc1 | 2.5 | 7.3* | 2.3 | 0.1 | 10.3 | 2.1 | 25.1*
O=C(c1ccccc1)c1ccc(O)cc1O | -0.2 | -0.3 | 3.2 | -1.6 | -0.3 | · | ·
SMILES | DAX1 inh-1 | hcDAF-12 act | DAX1 inh-2 | ssDAF12 agonist | hgDAF-12 ag | LXRb hcDAF ctr | hcDAF12 ag
CCN(CC)C(=O)CC[C@@H]1CC[C@]2(CCCN(C(=O)c3ccno3)C2)O1 | 0.0 | -1.1 | · | -1.1 | -2.2 | · | ·
CC(C)c1cccc(C(C)C)c1NC(=O)c1ccccc1 | 0.0 | 0.4 | 0.5 | -1.6 | 2.9 | · | ·
COc1ccc(-c2cc3nc(C)cc(C)n3n2)cc1 | 2.6 | 9.2* | 8.0* | 2.7* | 11.8* | 0.9 | 13.0*
CC1CCc2c(nc3sc4c(c3c2N)CCCC4)C1 (configuration not stated) | 1.6 | 7.1* | 1.3 | -0.4 | 20.6* | 0.6 | 2.0
O=C(NC(=S)N1CCCc2ccccc21)c1ccccc1 | 0.5 | 8.3* | 1.1 | 0.8 | 7.6 | 0.3 | 9.2*
Cc1cc(C)n2nc(-c3ccc(Br)cc3)cc2n1 | 1.6 | 14.4* | 4.7* | 1.5* | 11.0* | 1.0 | 11.0*
O=C(NC(=S)Nc1ccc(Br)cn1)c1cccs1 | 2.7 | 12.9* | 6.1* | 2.0* | 14.4* | 1.5 | 12.0*
c1csc(-c2noc(CN3CCc4sccc4C3)n2)c1 | 0.6 | -0.1 | 0.3 | -1.4 | 4.4 | · | ·
CN(C(=O)CSc1nnc(NC2CCCCC2)s1)C1CCS(=O)(=O)C1 (configuration not stated) | 0.5 | -1.9 | 0.0 | -0.6 | -1.1 | · | ·
CN1CCN(c2ccc(NC(=O)Cc3ccccc3)cc2)CC1 | 1.3 | -3.0 | 3.9 | -0.6 | 5.7 | · | ·
O=C(COC(=O)c1ccc2c(c1)C(=O)N(Cc1ccncc1)C2=O)Nc1ccccc1[N+](=O)[O-] | 0.6 | 7.0* | -0.4 | 0.4 | 0.9 | -0.1 | 6.2*
Cc1cc2nc(-c3ccc(SCC(=O)Nc4nccs4)nc3)[nH]c2cc1C | 1.3 | 4.1 | -1.0 | -0.2 | 3.8 | · | ·
COc1cccc(NC(=O)n2ncc3c(C)cccc32)c1 | 3.0 | 13.3* | 0.4 | 1.8* | 16.9* | 1.5 | 13.5*
Cc1ccc(-c2nc(NCCN(C)C)c3ccccc3n2)cc1 | 1.6 | 13.9* | 2.7 | 0.3 | 5.1 | 0.2 | 8.7*
CC(=O)c1ccc(NC(=O)COC(=O)CCC(=O)c2cccs2)cc1 | -0.1 | 0.9 | -1.1 | -1.7 | -1.4 | · | ·
COc1ccc(C)cc1NC(=O)n1ncc2cc(Cl)ccc21 | 0.0 | 7.4* | -0.3 | 0.8 | 4.0 | 0.0 | 2.8
Nc1cccc(-c2nc3ccccc3s2)c1 | 3.0 | 11.9* | 0.8 | 1.4* | 12.9* | 0.8 | 6.4*
c1csc(-c2ccc3ccccc3n2)c1 | 1.6 | 4.7 | 2.3 | -0.4 | 8.1 | · | ·
COCCCNc1nc2c(-c3ccc(C)cc3)nnn2c2ccccc12 | 1.4 | 8.0* | 2.3 | 3.6* | 11.7* | 0.2 | 8.0*
Cc1cc(=O)oc2ccc(OC(=O)CN3C(=O)c4cccc([N+](=O)[O-])c4C3=O)cc12 | 0.4 | 8.8* | 0.4 | -0.9 | 1.4 | -0.2 | 2.3
COC1OC(CO)C(O)C(O)C1O (configuration not stated) | -0.3 | -0.6 | 0.7 | -1.8 | -2.1 | · | ·
O=C(O)c1cccc(NC(=O)c2cccc(S(=O)(=O)N3CCc4ccccc4C3)c2)c1 | -0.1 | -0.5 | 0.6 | -1.4 | -0.8 | · | ·
O=C(CSC(=S)N1CCCCC1)Nc1nc(-c2ccccc2)c(-c2ccccc2)o1 | 0.0 | -0.4 | 0.8 | -1.4 | 0.2 | · | ·
Cc1ccc(-c2nc3c4ccccc4ccn3c2CC2CCCCC2)cc1 | 1.6 | 7.5* | · | 2.5* | 11.0* | 0.1 | 6.2*
